Source: PubChem BioAssay
Compounds with a hit are over-represented: about 6.7% of the library has one in this group of screens.
C diff growth – blocks growth of Clostridium difficile | Clostridium difficile clinical isolate growth, OD600, 24 h; stronger effect = lower value | hit rate 0.25% among 86,000 | growth activity, negative = inhibition, % at 16 µg/mL (by protocol) | AID 1259249;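 active means mean growth activity at or below -80% and every replicate also at or below -80%; inconclusive means mean at or below -80% but some replicate above -80%; inactive means mean growth activity above -80%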;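 further: 0% = DMSO wells and -100% = levofloxacin 16 µg/mL wells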
T cruzi growth-1 – inhibitors of T. cruzi proliferation; T. cruzi beta-gal in NIH3T3, GalScreen luminescence, 90 h; inhibition, % at 8.34 µM; hit rate 5.9% among 77,000;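 active means mean inhibition above about 93%, with at least 55% of replicates each passing it, limit read from the data, passing the limit was not always enough; inconclusive means only one of those two conditions holds; inactive means neither condition holds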
Pf Dd2 inh – blocks growth of Plasmodium falciparum Dd2 parasites | P. falciparum Dd2 growth, SYBR Green, 72 h; stronger effect = lower value | hit rate 2.3% among 94,000 | activity change, % at 10 µM; in the data active means activity change below about -80%; inconclusive means no clear call, values can overlap the other calls
T cruzi growth-2 – inhibitors of T. cruzi proliferation; shares compounds with T cruzi growth-1; T. cruzi beta-gal in NIH3T3, GalScreen luminescence, 90 h; inhibition, % at 8.35 µM; hit rate 72% among 5,600;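 active means mean replicate inhibition above about 95% and at least 55% of replicates individually reaching it, limit read from the data; inconclusive means only one of the two criteria is met; inactive means neither criterion is met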
T cruzi growth-3 – Trypanosoma cruzi proliferation inhibition; shares compounds with T cruzi growth-1; inhibition, % at 2.09 µM; hit rate 21% among 5,600; T. cruzi beta-gal in NIH3T3, GalScreen luminescence, 90 h;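 active means mean inhibition above about 95%, with at least 55% of replicates also reaching it, limit read from the data; inconclusive means meets just one of the two conditions; inactive means meets neither condition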;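 further: plate controls were neutral control median for no effect and positive control median for full effect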
3T3 cytotox – NIH/3T3 (mouse) viability loss; shares compounds with T cruzi growth-1; NIH/3T3 viability, CellTiter-Glo ATP luminescence, 90 h; cytotoxicity (signal decrease), % at 8.35 µM; hit rate 14% among 5,600;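 active means mean signal decrease across replicates above about 35% based on untreated-well scatter, with enough replicates individually passing, limit read from the data; inconclusive means no rule stated though some were filed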;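 further: 0% = median of neutral control wells and 100% = median of positive control wells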
NIH3T3 tox 2 – NIH/3T3 (mouse) viability loss | NIH/3T3 viability, CellTiter-Glo ATP luminescence, 90 h | inhibition, % at 24.9 µM | shares compounds with T cruzi growth-1 | hit rate 56% among 5,600;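 active means mean loss of cell viability signal at or above a set limit, and enough replicates individually reaching it; inconclusive means meets only the mean limit or only the replicate share; inactive means meets neither condition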;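 further: 0% = median of neutral control wells and 100% = median of positive control wells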
Numbers without * were called inactive; ? = inconclusive; / = no result shown; ! = repeats disagree.

SMILES | C diff growth | T cruzi growth-1 | Pf Dd2 inh | T cruzi growth-2 | T cruzi growth-3 | 3T3 cytotox | NIH3T3 tox 2
O=C(C[C@H]1CC[C@H]2[C@@H](COC[C@H](O)CN2Cc2cccc(C(F)(F)F)c2)O1)NCc1ccc(Cl)cc1 | 34 | 128* | -14 | 107* | 54 | 25 | ?
COc1ccccc1NC(=O)N1CCCCN2[C@H](C1)[C@@H](c1ccc(-c3cccc(C#N)c3)cc1)[C@@H]2CO | 6 | 43 | -27 | / | / | / | /
C[C@@H]1CN([C@@H](C)CO)C(=O)c2cc(NS(=O)(=O)c3ccc(Cl)cc3)ccc2O[C@@H](C)CCCCO[C@@H]1CN(C)Cc1ccncc1 | -11 | 75 | -77 | / | / | / | /
COc1ccc(NC(=O)N2CCCCN3[C@H](CO)[C@@H](c4ccc(-c5ccccc5F)cc4)[C@@H]3C2)cc1 | 33 | 65 | 2 | / | / | / | /
COc1cccc(CN2C[C@@H]3N[C@H](C2)C3c2ccc(-c3ccc(C#N)cc3)cc2)c1 (stereo not given in full) | 68 | / | ? | / | / | / | /
C[C@@H]1CN([C@H](C)CO)C(=O)c2cc(NS(=O)(=O)c3ccc(Cl)cc3)ccc2O[C@@H](C)CCCCO[C@@H]1CN(C)Cc1ccncc1 | -6 | 7 | -52 | / | / | / | /
O=C(C[C@@H]1CC[C@@H]2[C@H](COC[C@@H](O)CN2Cc2ccccc2F)O1)N[C@@H]1CCN(Cc2ccccc2)C1 | / | 99* | -19 | 80 | 46 | -18 | -47
C[C@@H]1CN([C@H](C)CO)C(=O)Cc2cc(NC(=O)C3CCCCC3)ccc2O[C@H]1CN(C)C(=O)Nc1ccc(C(F)(F)F)cc1 | 0 | 11 | 6 | / | / | / | /
O=C(c1cccc(F)c1)N1CC(=O)N2[C@H](CO)[C@H](c3ccc(/C=C/c4ccccc4)cc3)[C@@H]2C1 | 51 | / | -17 | / | / | / | /
C[C@@H]1CN([C@H](C)CO)S(=O)(=O)c2ccc(C3=CCCC3)cc2O[C@@H]1CN(C)Cc1ccccc1F | -2 | 103* | -70 | 99* | 105* | 4 | 107*
CN(C)CCCNC(=O)C[C@H]1C=C[C@H](NC(=O)Cc2cccnc2)[C@@H](CO)O1 | / | -8 | 18 | / | / | / | /
C[C@@H]1CN([C@H](C)CO)C(=O)Cc2cc(NC(=O)CCC(F)(F)F)ccc2O[C@@H]1CN(C)C(=O)Nc1ccc(C(F)(F)F)cc1 | -5 | 1 | 8 | / | / | / | /
Cc1ccc(S(=O)(=O)N(C)C[C@@H]2OCCCC[C@H](C)Oc3ccc(NS(=O)(=O)c4cccs4)cc3C(=O)N([C@@H](C)CO)C[C@@H]2C)cc1 | / | 122* | -57 | 98* | 41 | -11 | -5
C[C@H](CO)N1C[C@H](C)[C@H](CN(C)C)Oc2cc(C#Cc3ccc(F)cc3)ccc2S1(=O)=O | -1 | -168 | -2 | / | / | / | /
C[C@@H]1CCCCO[C@@H](CN(C)S(=O)(=O)c2ccccc2)[C@H](C)CN([C@H](C)CO)C(=O)c2cc(NC(=O)Nc3ccc(C(F)(F)F)cc3)ccc2O1 | 4 | 86 | -76 | / | / | / | /
C[C@@H]1CN([C@@H](C)CO)C(=O)c2ccccc2-c2ccccc2CO[C@@H]1CN(C)Cc1ccncc1 | 2 | ? | -10 | 38 | -30 | 11 | ?
C[C@@H]1CN([C@H](C)CO)C(=O)Cc2cc(NC(=O)CCN3CCOCC3)ccc2O[C@H]1CN(C)S(=O)(=O)c1cccs1 | -1 | 3 | -4 | / | / | / | /
C/C=C/c1ccc2c(c1)O[C@H](CN(C)S(C)(=O)=O)[C@@H](C)CN([C@H](C)CO)S2(=O)=O | 3 | -11 | 4 | / | / | / | /
CC(C)NC(=O)N(C)C[C@@H]1Oc2cc(C#Cc3ccccn3)ccc2S(=O)(=O)N([C@@H](C)CO)C[C@@H]1C | 5 | ? | -64 | 30 | 16 | -17 | -4
CN(C)C(=O)c1ccc(-c2ccc3c(c2)[C@H]2[C@H](CCN2C(=O)c2ccccc2F)[C@@H](CO)N3)cc1 | 1 | 53 | -49 | / | / | / | /
C[C@@H]1CN([C@@H](C)CO)C(=O)c2cc(NC(=O)Nc3ccc(C(F)(F)F)cc3)ccc2O[C@@H](C)CCCCO[C@H]1CN(C)C(=O)C1CCCCC1 | 1 | 119* | -68 | 108* | 111* | 3 | 7
CO[C@@H]1CN(C)C(=O)c2cc(NC(=O)C3CC3)ccc2OC[C@H](C)N(Cc2cccc(F)c2)C[C@H]1C | / | 99* | -74 | ? | 38 | -2 | 0
CN(C)c1ccc2c(c1)[C@H]1C[C@@H](CC(=O)NCc3ccc(Oc4ccccc4)cc3)O[C@H](CO)[C@H]1O2 | -9 | / | -10 | / | / | / | /
C[C@@H]1CN([C@H](C)CO)C(=O)c2cc(NC(=O)Cc3ccccc3)ccc2O[C@@H](C)CCCCO[C@@H]1CN(C)C(=O)Cc1ccccc1 | -3 | 19 | -61 | / | / | / | /
C[C@H](NC(=O)C[C@H]1C[C@@H]2c3cc(NC(=O)Cc4ccncc4)ccc3O[C@@H]2[C@@H](CO)O1)c1ccccc1 | / | 21 | 5 | / | / | / | /
SMILES | C diff growth | T cruzi growth-1 | Pf Dd2 inh | T cruzi growth-2 | T cruzi growth-3 | 3T3 cytotox | NIH3T3 tox 2
O=S(=O)(c1cccs1)N1CCCCN2[C@H](CO)[C@@H](c3ccc(Br)cc3)[C@H]2C1 | -1 | 92 | -11 | / | / | / | /
CCCC#Cc1cnc2c(c1)C(=O)N([C@@H](C)CO)C[C@@H](C)[C@H](CN(C)C(=O)Nc1ccccc1F)O2 | -2 | ? | -57 | 115* | 89 | -5 | 39*
N#C[C@@H]1[C@H](c2ccc(C3=CCCCC3)cc2)[C@H](CO)N1S(=O)(=O)c1cccc(F)c1 | 7 | 103* | 11 | 102* | 43 | 14 | 79*
COc1ccccc1C#Cc1ccc([C@@H]2[C@H]3CN(C(=O)C4CC4)CCCCN3[C@H]2CO)cc1 | -4 | 103* | 2 | 109* | 50 | ? | 102*
COc1ccccc1CNC(=O)C[C@@H]1CC[C@H]2[C@@H](COC[C@H](O)CN2Cc2ccc3c(c2)OCO3)O1 | 88 | 101* | -7 | 76 | 28 | 12 | 7
CCC(=O)N(C)C[C@H]1Oc2cc(-c3ccccc3OC)ccc2S(=O)(=O)N([C@@H](C)CO)C[C@H]1C | -2 | 64 | -13 | / | / | / | /
COc1ccc(CN(C)C[C@H]2Oc3ccc(NS(=O)(=O)c4ccc(Cl)cc4)cc3CC(=O)N([C@@H](C)CO)C[C@@H]2C)cc1 | -29 | 107* | -51 | 97* | 79 | 5 | 86*
COc1ccccc1CNC(=O)C[C@H]1CC[C@H]2[C@@H](COC[C@H](O)CN2Cc2ccccc2)O1 | 0 | / | -29 | / | / | / | /
CCCC#Cc1ccc([C@@H]2[C@@H](CO)N(C(=O)C3CCOCC3)[C@H]2C#N)cc1 | 2 | 74 | -22 | / | / | / | /
C[C@H](CO)N1C[C@H](C)[C@@H](CN(C)Cc2ccc(Cl)c(Cl)c2)Oc2ccc(NC(=O)NC3CCCCC3)cc2C1=O | 4 | 7 | 9 | / | / | / | /
Cc1ccccc1-c1ccc2c(c1)O[C@H](CN(C)Cc1ccc(C(=O)O)cc1)[C@@H](C)CN([C@@H](C)CO)S2(=O)=O | 12 | / | 25 | / | / | / | /
